Test results published in PubChem BioAssay (NCI).
Compounds without any hit were thinned out: in the full panel of roughly 83,000, 20% have a hit.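 The endpoint reported here, percent growth, reads 100 for growth as untreated, 0 for no net growth and -100 for all cells dead.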 Active and inactive are the calls of the source. The calls were made as follows: active = growth percent below 10; inactive = the rest.

Legend:
Experiment in all cases: NCI-60 one-dose screen, 48 h (100 = growth as untreated, 0 = no growth, -100 = all killed)
Details in all cases: 10 µM unless noted
SR leukemia = system: SR leukemia
RPMI-8226 leukemia = system: RPMI-8226 leukemia
OVCAR-8 ovarian = system: OVCAR-8 ovarian
OVCAR-5 ovarian = system: OVCAR-5 ovarian
OVCAR-4 ovarian = system: OVCAR-4 ovarian
SK-OV-3 ovarian = system: SK-OV-3 ovarian
IGROV1 ovarian = system: IGROV1 ovarian
HS 578T breast = system: HS 578T breast
NCI/ADR-RES ovarian = system: NCI/ADR-RES ovarian
OVCAR-3 ovarian = system: OVCAR-3 ovarian

Measured: growth

CC(=O)Nc1ccc(C)c(Nc2cc(-c3ccc(-n4cccn4)cc3)[nH]n2)c1
inactive: SR leukemia 19.2% | RPMI-8226 leukemia 50.3% | OVCAR-8 ovarian 80% | OVCAR-5 ovarian 93.3% | OVCAR-4 ovarian 82.1% | SK-OV-3 ovarian 59.3% | IGROV1 ovarian 47.6% | HS 578T breast 42.3% | NCI/ADR-RES ovarian 87.7%

CN1CCN(Cc2ccc(NC(=O)c3cncc(C#Cc4[nH]nc5ncncc45)c3)cc2C(F)(F)F)CC1
inactive: SR leukemia 48% | RPMI-8226 leukemia 45.2% | OVCAR-8 ovarian 88.7% | OVCAR-5 ovarian 77.7% | OVCAR-4 ovarian 88.5% | SK-OV-3 ovarian 60.8% | IGROV1 ovarian 38.2% | HS 578T breast 45.9%

Oc1ccc(CSc2nnc(-c3ccc(Cl)cc3)o2)c2cccnc12
active: HS 578T breast 1.27% | NCI/ADR-RES ovarian 9.8%
inactive: SR leukemia 34.3% | RPMI-8226 leukemia 18.6% | OVCAR-8 ovarian 18.9% | OVCAR-5 ovarian 73.1% | OVCAR-4 ovarian 19.8% | SK-OV-3 ovarian 20.3% | IGROV1 ovarian 16.4% | OVCAR-3 ovarian 30.8%

O=C(O)c1ccc(-n2cc(CNc3ccc(Cl)cc3)c(-c3ccc(F)cc3)n2)cc1
inactive: SR leukemia 121% | RPMI-8226 leukemia 80.2% | OVCAR-8 ovarian 92.4% | OVCAR-5 ovarian 106% | OVCAR-4 ovarian 101% | SK-OV-3 ovarian 110% | IGROV1 ovarian 102% | OVCAR-3 ovarian 105% | HS 578T breast 100% | NCI/ADR-RES ovarian 102%

COc1ccc(CCN2C(=O)/C(=C/c3nc(CO)cs3)SC2=S)cc1
inactive: SR leukemia 60.4% | RPMI-8226 leukemia 17.7% | OVCAR-8 ovarian 97.5% | OVCAR-5 ovarian 102% | OVCAR-4 ovarian 91.8% | SK-OV-3 ovarian 97.9% | IGROV1 ovarian 91.4% | OVCAR-3 ovarian 54.2% | HS 578T breast 106% | NCI/ADR-RES ovarian 95.7%

O=[N+]([O-])c1ccc(-c2nnc(SCc3ccc(O)c4ncccc34)n2-c2ccccc2)cc1
active: HS 578T breast 5.1%
inactive: SR leukemia 40.6% | RPMI-8226 leukemia 17.8% | OVCAR-8 ovarian 17.9% | OVCAR-5 ovarian 73.9% | OVCAR-4 ovarian 50.6% | SK-OV-3 ovarian 30.6% | IGROV1 ovarian 30.6% | OVCAR-3 ovarian 30.5% | NCI/ADR-RES ovarian 69%

O=c1[nH]c(CCl)nc2c1cnn2-c1ccccc1
inactive: SR leukemia 87.1% | RPMI-8226 leukemia 82.5% | OVCAR-8 ovarian 104% | OVCAR-5 ovarian 114% | OVCAR-4 ovarian 111% | SK-OV-3 ovarian 122% | IGROV1 ovarian 95.9% | OVCAR-3 ovarian 100% | HS 578T breast 111% | NCI/ADR-RES ovarian 106%

Nc1n[nH]c2cccc(C#Cc3cccc(NC(=O)c4cccc(OC(F)(F)F)c4)c3)c12
active: HS 578T breast 1.43%
inactive: SR leukemia 47% | RPMI-8226 leukemia 57.2% | OVCAR-8 ovarian 60.3% | OVCAR-5 ovarian 50.7% | OVCAR-4 ovarian 66.7% | SK-OV-3 ovarian 105% | IGROV1 ovarian 19.9%

CCc1ccc(NC(=O)N[C@@H](Cc2cc(F)cc(F)c2)C(=O)N[C@@H]2C(=O)N3CCC[C@H]3C(=O)N3CCO[C@H](C)[C@H]3C(=O)N[C@@H](CO)C(=O)N3C[C@H](C)C[C@H]3C(=O)O[C@H]2C)c(F)c1
inactive: SR leukemia 32% | RPMI-8226 leukemia 17% | OVCAR-8 ovarian 22.9% | OVCAR-5 ovarian 35.9% | OVCAR-4 ovarian 22.9% | SK-OV-3 ovarian 26.3% | IGROV1 ovarian 39.5% | HS 578T breast 35.8% | NCI/ADR-RES ovarian 70%

COc1cc(O)c2c(c1)/C=C/C[C@H](O)[C@H](O)C(=O)/C=C\C[C@H](C)OC2=O
inactive: OVCAR-8 ovarian 19.9% | OVCAR-4 ovarian 18.9% | SK-OV-3 ovarian 75.4%
active: SR leukemia -6.77% | RPMI-8226 leukemia -4.42% | OVCAR-5 ovarian 8.3% | IGROV1 ovarian 9.18% | HS 578T breast -26.4% | NCI/ADR-RES ovarian 8.99%

Oc1ccc(CSc2nnc(-c3ccncc3)n2-c2ccccc2)c2cccnc12
inactive: SR leukemia 35.6% | RPMI-8226 leukemia 13.6% | OVCAR-8 ovarian 18.3% | OVCAR-5 ovarian 45.7% | OVCAR-4 ovarian 17% | HS 578T breast 15.4%
active: SK-OV-3 ovarian 9.36% | IGROV1 ovarian 8.84% | OVCAR-3 ovarian 5.81% | NCI/ADR-RES ovarian 9.52%

N#Cc1c(NC(=O)c2ccc(F)c(Cl)c2)sc2c1CCC(=O)C2
inactive: OVCAR-8 ovarian 16.6% | SK-OV-3 ovarian 25.8%
active: SR leukemia 0.0131% | RPMI-8226 leukemia 0.133% | OVCAR-5 ovarian -14.6% | OVCAR-4 ovarian -52% | IGROV1 ovarian -25.7% | OVCAR-3 ovarian -47.3% | HS 578T breast -2.33% | NCI/ADR-RES ovarian -11.8%

CCN(CC)CCN1C(=O)c2c(c3c4cccnc4[nH]c3c3ccc4ccccc4c23)C1=O
active: SR leukemia 3.65%
inactive: RPMI-8226 leukemia 73.1% | OVCAR-8 ovarian 62.3% | OVCAR-5 ovarian 111% | OVCAR-4 ovarian 102% | SK-OV-3 ovarian 64.4% | IGROV1 ovarian 55% | HS 578T breast 109% | NCI/ADR-RES ovarian 55.5%

COC[C@]12CC[C@@H](C)[C@H](C)[C@H]1C1=CC[C@@H]3[C@@]4(C)CCCNC(C)(C)[C@@H]4CC[C@@]3(C)[C@]1(C)CC2
active: SR leukemia -3.33% | RPMI-8226 leukemia 2.86%
inactive: OVCAR-8 ovarian 62.4% | OVCAR-5 ovarian 61.6% | OVCAR-4 ovarian 38% | SK-OV-3 ovarian 85.4% | IGROV1 ovarian 30.2% | OVCAR-3 ovarian 41.4% | HS 578T breast 74.3% | NCI/ADR-RES ovarian 44.3%

Oc1ccc(CSc2nnc(-c3ccccc3)o2)c2cccnc12
inactive: SR leukemia 36.8% | RPMI-8226 leukemia 14.1% | OVCAR-8 ovarian 17.5% | OVCAR-5 ovarian 74% | OVCAR-4 ovarian 16.5% | SK-OV-3 ovarian 10.8% | IGROV1 ovarian 18.5% | OVCAR-3 ovarian 28.2% | NCI/ADR-RES ovarian 11.1%
active: HS 578T breast -3.94%

CS(=O)(=O)c1ccc2c(c1)c1c(n2S(=O)(=O)c2ccc(Cl)cc2)CCCC1
active: HS 578T breast 0.523%
inactive: SR leukemia 12.3% | RPMI-8226 leukemia 19.1% | OVCAR-8 ovarian 31.9% | OVCAR-5 ovarian 40.2% | OVCAR-4 ovarian 64.7% | SK-OV-3 ovarian 29.7% | IGROV1 ovarian 48%

CCOC(=O)/C(F)=C/C1CC1CCc1cccc(C(F)(F)F)c1 (centres undefined)
inactive: SR leukemia 106% | RPMI-8226 leukemia 102% | OVCAR-8 ovarian 104% | OVCAR-5 ovarian 100% | OVCAR-4 ovarian 107% | SK-OV-3 ovarian 99.8% | IGROV1 ovarian 113% | HS 578T breast 103% | NCI/ADR-RES ovarian 106%

CC1OC(O[C@@H]2[C@H](O)C(CO)OC(O[C@H]3COC(O[C@H]4CC[C@]5(C)[C@H]6CC[C@]78OC[C@@]9(CCC(C)(C)C[C@H]97)[C@H](O)C[C@@]8(C)[C@]6(C)CC[C@H]5C4(C)C)[C@@H](OC4OC(CO)[C@@H](O)[C@@H](O)[C@@H]4O)[C@@H]3O)[C@H]2OC2OC[C@@H](O)[C@@H](O)[C@@H]2O)[C@@H](O)[C@@H](O)[C@H]1O (some centres undefined)
active: SR leukemia -51.3% | RPMI-8226 leukemia -46.3% | OVCAR-8 ovarian -69% | OVCAR-5 ovarian -69% | OVCAR-4 ovarian -74.1% | SK-OV-3 ovarian -94.3% | IGROV1 ovarian -66.3% | OVCAR-3 ovarian -89.8% | HS 578T breast -54.4% | NCI/ADR-RES ovarian -44.2%

CN1C(=O)/C(=C/C=C/c2ccco2)SC1=S
inactive: SR leukemia 79.6% | RPMI-8226 leukemia 64.4% | OVCAR-8 ovarian 71.1% | OVCAR-5 ovarian 87.5% | OVCAR-4 ovarian 96.1% | SK-OV-3 ovarian 98.9% | IGROV1 ovarian 54.3% | HS 578T breast 98.1%

NC(=O)c1c(NC(=O)c2cccc(C(F)(F)F)c2F)sc2c1CCC(=O)C2
active: RPMI-8226 leukemia -5.06% | OVCAR-4 ovarian 6.91%
inactive: SR leukemia 18.7% | OVCAR-8 ovarian 18.3% | OVCAR-5 ovarian 15.6% | SK-OV-3 ovarian 77.2% | IGROV1 ovarian 23.7% | OVCAR-3 ovarian 11.6% | HS 578T breast 33.9% | NCI/ADR-RES ovarian 11%

COc1ccc(-c2nnc(SCc3ccc(O)c4ncccc34)o2)cc1
active: RPMI-8226 leukemia 9.32% | HS 578T breast -0.148%
inactive: SR leukemia 45.8% | OVCAR-8 ovarian 35.1% | OVCAR-5 ovarian 88.4% | OVCAR-4 ovarian 24.5% | SK-OV-3 ovarian 51.7% | IGROV1 ovarian 43% | OVCAR-3 ovarian 21.6% | NCI/ADR-RES ovarian 16.9%

COc1ccc(-c2nn(-c3ccccc3)cc2/C=C/C(=O)c2ccc(NC(=O)CCCCCCC(=O)NO)cc2)cc1
inactive: SR leukemia 110% | RPMI-8226 leukemia 115% | OVCAR-8 ovarian 99.7% | OVCAR-5 ovarian 108% | OVCAR-4 ovarian 97.5% | SK-OV-3 ovarian 91.7% | IGROV1 ovarian 96.2% | OVCAR-3 ovarian 96.2% | HS 578T breast 87.2% | NCI/ADR-RES ovarian 97.8%

CC1CCc2c(sc3nc(SCC(=O)N/N=C/c4cccc(O)c4O)n(-c4ccccc4)c(=O)c23)C1 (centres undefined)
inactive: SR leukemia 81% | RPMI-8226 leukemia 89.1% | OVCAR-8 ovarian 90.6% | OVCAR-5 ovarian 93.6% | OVCAR-4 ovarian 84.7% | SK-OV-3 ovarian 107% | IGROV1 ovarian 92.9% | HS 578T breast 95.8%

C[C@@H]1C[C@H]2C(=O)OCC(NC(=O)[C@H](Cc3cc(F)cc(F)c3)NC(=O)Nc3ccc(Cl)cc3F)C(=O)N3CCC[C@H]3C(=O)N3CCCC[C@H]3C(=O)N[C@@H](C)C(=O)N2C1 (some centres undefined)
inactive: SR leukemia 21.8% | RPMI-8226 leukemia 12.8% | OVCAR-8 ovarian 20% | OVCAR-5 ovarian 31.9% | OVCAR-4 ovarian 23.6% | SK-OV-3 ovarian 27.5% | IGROV1 ovarian 40.5% | HS 578T breast 32.7% | NCI/ADR-RES ovarian 24%
